Results filed as inconclusive are left out. Active and inactive are the calls of the source. Calls come from the whole dose curve; as a rule, active = well fitted cell-killing curve with a large enough effect; inconclusive = small, poorly fitted or top-dose-only effect; inactive = flat fitted curve, though single readings scatter.

From PubChem BioAssay (NCATS) come the findings set out here.
Potency is the fitted concentration of half-maximal effect.

This test is described as follows: Cell Viability - LYMP2-022 (AID 987).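 For viability change, negative = cytotoxic: 0% = DMSO alone and full effect = tetraoctylammonium bromide at 92 µM.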 Note: nearly all actives have a fitted effect of over 55% in size. Particulars: LYMP2-022 lymphoblastoid cell viability; series mostly up to 92.2 µM; viability change, negative = cytotoxic: at the top concentration. An excerpt:
NIH Chemical Genomics Center [NCGC]
NIH Molecular Libraries Screening Centers Network [MLSCN]
National Institutes of Environmental Health Sciences [NIEHS]
National Toxicology Program [NTP]
We have developed a 1536-well cell-based assay for quantitative high throughput screening (qHTS) against a number of cell lines to determine in vitro cytotoxicity of small molecules. This particular assay uses a human lymphoblastoid cell line (LYMP2-022) purchased from Coriell Institute for Medical Research.
NCGC Assay Protocol Summary:
The CellTiter-Glo luminescent cell viability assay (Promega) is a homogeneous method to measure the number of viable cells in culture. The end point readout of this assay is based on quantitation of intracellular ATP, an indicator of metabolic activity, using the luciferase reaction. Luciferase catalyzes the oxidation of beetle Luciferin to oxyluciferin and light in the presence of ATP. The luminescent signal is proportional to amount of ATP present.
Using the CellTiter-Glo luminescent cell viability assay, the amount of cellular ATP was measured in the lymphoblastoid cell line with complete culture medium following compound treatment for 24 hours. The assay was performed in opaque white Kalypsys 1536-well plates. In the screen, tetraoctylammonium bromide was used as positive control. Library compounds were measured for their ability to cause acute toxicity in the cell line, as reflected by a decrease in intracellular ATP levels, in a concentration-dependent manner. […] AC50 values were determined from concentration-response data modeled with the standard Hill equation.
qHTS protocol for CellTiter Glo lymphoblastoid cellular assay
[Step] [Parameter] [Value] [Description]
1. Reagent; 5 uL; 2500 lymphoblastoid cells/well
2. Time; 5 hr; 37 C incubation
4. Controls; 23 nL; Tetraoctylammonium bromide 6.4pM to 92 uM
5. Time; 24 hr; 37 C incubation
6. Reagent; 5 uL; CellTiter Glo reagent
7. Time; 30 min; Room Temperature
8. Detection; Luminescence; Viewlux plate reader
Keywords: cell viability, cytotoxicity, lymphoblastoid cell line, luminescence, NTPHTS, NTPHTS_NCGC, NIEHS, DSSTox, MLSMR, MLSCN, NIH Roadmap, qHTS, NCGC
For `COc1ccccc1O`, the Potency entry was “inactive”.

Regarding `O=C1O[C@H]([C@@H](O)CO)C(O)=C1O`, the “viability change, negative = cytotoxic” value was -13.5% (inactive).

On to `CCCCOC(=O)c1ccc(O)cc1`, for which the “viability change, negative = cytotoxic” value was -3.77% (inactive).

For `[Cl][In]([Cl])[Cl]`, the “viability change, negative = cytotoxic” value was -6.82% (inactive).

Turning to `NC(=O)c1ncn([C@@H]2O[C@H](CO)[C@@H](O)[C@H]2O)n1`, the “viability change, negative = cytotoxic” value is -19.3% (inactive).

Consider `Oc1cccc(O)c1`, for which the “viability change, negative = cytotoxic” value is -21.9% (inactive).

Turning to `NCCNCCNCCNCCN`, the “viability change, negative = cytotoxic” value is -5.04% (inactive).

`Cc1c(O)cccc1C(=O)N[C@@H](CSc1ccccc1)[C@H](O)CN1C[C@H]2CCCC[C@H]2C[C@H]1C(=O)NC(C)(C)C`: the Potency is 39.8 µM (active).

In the case of `CC12CCC(CC1)C(C)(C)O2`, the “viability change, negative = cytotoxic” value is -7.48% (inactive).

For the molecule `Cc1cc2nc3c(=O)[nH]c(=O)nc-3n(C[C@H](O)[C@H](O)[C@H](O)CO)c2cc1C`, the “viability change, negative = cytotoxic” value was -0.909% (inactive).

`NCCNCCNCCN`: the “viability change, negative = cytotoxic” value is -7.44% (inactive).

For the molecule `Cc1cc(CC(=O)O)n(C)c1C(=O)c1ccc(Cl)cc1`, the “viability change, negative = cytotoxic” value is -0.418% (inactive).

With `C[C@]12C[C@H](O)[C@H]3[C@@H](CCC4=CC(=O)CC[C@@]43C)[C@@H]1CC[C@@H]2C(=O)CO`, the “viability change, negative = cytotoxic” value was -23.3% (inactive).

As to `CC1(C)[C@@H]2CC[C@@]1(C)C(=O)C2`, the “viability change, negative = cytotoxic” value is -5.46% (inactive).

Take `O=C1c2c(O)cccc2Cc2cccc(O)c21`: the “viability change, negative = cytotoxic” value was 9.47% (inactive).

As to `CCCCCCCCCCCCOS(=O)(=O)O`, the Potency result is “inactive”.
